Structures can show the parent of a compound that is named as a salt. ± gives the standard deviation or the standard deviation of the averaged measurements.
Columns and labels:
Settings in all cases: 25 µM; exposure: 24-48 hpf
[1] = test system: Danio rerio Tg(wt1b:EGFP) embryo, pronephros; test: glomerular separation, fold change vs DMSO control; higher = glomeruli further apart (abnormal)
Summary of the method: (§1)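 Dechorionated Tg(wt1b:EGFP) zebrafish embryos were exposed to 25 μM compound in 0.5% DMSO, HEPES-buffered E3 with 0.003% PTU, from 24 to 48 hpf at 28.5°C. Pronephroi were imaged dorsally in agarose-filled 96-well plates (470 nm, 10 z-slices). On maximum projections, 16 reference points were set manually in Fiji and a macro computed distances and angles. Values more than 2 SD from the feature mean were excluded. Each feature is a fold change relative to the mean of same-day DMSO controls.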

[2] = test system: Danio rerio Tg(wt1b:EGFP) embryo, pronephros; test: glomerular width (mean of left and right), fold change vs DMSO control; higher = wider glomerulus
Summary of the method: as §1

[3] = test system: Danio rerio Tg(wt1b:EGFP) embryo, pronephros; test: fraction of imaged embryos annotated as normal kidney; higher = less nephrotoxic; extreme values may be limits of the assay
Summary of the method: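 Dechorionated Tg(wt1b:EGFP) zebrafish embryos were incubated with 25 μM compound in 0.5% DMSO, 5 mM HEPES-buffered E3 and 0.003% PTU from 24 to 48 hpf at 28.5°C. Pronephroi were then imaged by widefield fluorescence, and the fraction of embryos per treatment assigned by hand to the normal-kidney category is given.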

[4] = test system: Danio rerio Tg(wt1b:EGFP) embryo, pronephros; test: pronephric angle neck segment to proximal convoluted tubule (mean of left and right), fold change vs DMSO control; higher = larger pronephric angle
Summary of the method: as §1

SMILES | glomerular separation [1] | glomerular width [2] | fraction of imaged embryos annotated as normal kidney [3] | pronephric angle neck segment [4]
Cn1c(=O)c2c(ncn2CC2OCCO2)n(C)c1=O [Doxofylline] | 1.55 ± 0.87 | 0.971 ± 0.021 | 0.917 | 1.03 ± 0.03
CC(C)NC(=N)NC(=N)Nc1ccc(Cl)cc1 [Proguanil hydrochloride] | 1.2 ± 0.52 | 0.978 ± 0.0098 | 0.917 | 1.02 ± 0.054
CC(=O)[C@H]1CC[C@H]2[C@@H]3CCC4=CC(=O)CC[C@]4(C)[C@H]3CC[C@]12C [Progesterone] | 3.48 ± 3.4 | 0.873 ± 0.086 | 0.364 | 1.2 ± 0.12
CC(=O)[C@H]1CC[C@H]2[C@@H]3C[C@H](C)C4=CC(=O)CC[C@]4(C)[C@H]3[C@@H](O)C[C@]12C [Medrysone] | 1.02 ± 0.44 | 1.17 ± 0.072 | 0.417 | 0.957 ± 0.019
CC(=O)O[C@]1(C(C)=O)CC[C@H]2[C@@H]3C=C(Cl)C4=CC(=O)CC[C@]4(C)[C@H]3CC[C@@]21C [Chlormadinone acetate] | 1.26 ± 0.62 | 0.909 ± 0.053 | 0.636 | 1.17 ± 0.093
CC(C)(C)C(=O)OCOC(=O)[C@@H]1N2C(=O)[C@@H](/N=C/N3CCCCCC3)[C@H]2SC1(C)C [Pivmecillinam hydrochloride] | 0.772 ± 0.17 | 1.101 ± 0.0091 | 0.75 | 1.04 ± 0.012
CCCSc1ccc2[nH]c(NC(=O)OC)nc2c1 [Albendazole] | 3.72 ± 1.5 | 0.591 ± 0.025 | 0 | 1.97 ± 0.07
CCc1c2c(nc3ccc(OC(=O)N4CCC(N5CCCCC5)CC4)cc13)-c1cc3c(c(=O)n1C2)COC(=O)[C@]3(O)CC [Irinotecan hydrochloride trihydrate] | 1.09 ± 0.45 | 1.02 ± 0.022 | 0.667 | 1.02 ± 0.028
Nc1ccn([C@H]2CC[C@@H](CO)O2)c(=O)n1 [Zalcitabine] | 1.08 ± 0.56 | 0.966 ± 0.061 | 0.917 | 0.996 ± 0.015
C#C[C@]1(O)CC[C@H]2[C@@H]3CCC4=CC(=O)CC[C@@H]4[C@H]3CC[C@@]21C [Norethindrone] | 0.967 ± 0.35 | 0.934 ± 0.068 | 0.909 | 1 ± 0.022
C=CC[N@@+]12CC[C@@]34c5ccccc5N5/C=C6/[C@H]7C[C@H]8[C@@]9(CC[N@@+]8(CC=C)C/C7=C/CO)c7ccccc7N(/C=C(/[C@@H](C[C@@H]31)/C(=C\CO)C2)[C@H]54)[C@@H]69 [Alcuronium chloride] | 1.23 ± 0.57 | 1.03 ± 0.052 | 0.833 | 0.958 ± 0.03
CCCCN(CCCC)CCC(O)c1cc2c(Cl)cc(Cl)cc2c2cc(C(F)(F)F)ccc12 (centres undefined) [Halofantrine hydrochloride] | 4.43 ± 1.8 | 0.655 ± 0.038 | 0 | 1.32 ± 0.061
CN1CCC(=C2c3ccccc3C=Cc3ccccc32)CC1 [Cyproheptadine hydrochloride] | 1.28 ± 0.31 | 0.94 ± 0.06 | 0.667 | 1.2 ± 0.081
COc1ccccc1N1CCN(CC(O)COc2cccc3ccccc23)CC1 (centres undefined) [Naftopidil dihydrochloride] | 0.922 ± 0.42 | 0.983 ± 0.024 | 0.833 | 0.966 ± 0.034
Cc1[nH]cnc1CN1CCc2c(c3ccccc3n2C)C1=O [Alosetron hydrochloride] | 0.809 ± 0.28 | 1.027 ± 0.0085 | 0.917 | 0.977 ± 0.015
CC(C)NC[C@@H](O)COc1cccc2ccccc12 [(R)-Propranolol hydrochloride] | 1.07 ± 0.46 | 0.963 ± 0.013 | 0.833 | 0.98475 ± 0.00073
O=C(O)c1cc(=O)c2c(OCC(O)COc3cccc4oc(C(=O)O)cc(=O)c34)cccc2o1 [Cromolyn disodium salt] | 0.753 ± 0.22 | 1.08 ± 0.011 | 0.909 | 1.0048 ± 0.00061
CCOC(=O)C1=C(COCCN)NC(C)=C(C(=O)OC)C1c1ccccc1Cl (centres undefined) [Amlodipine] | 0.923 ± 0.2 | 1.03 ± 0.085 | 1 | 0.983 ± 0.029
CC1CC(OC(=O)c2ccccc2O)CC(C)(C)C1 (centres undefined) [Homosalate] | 0.865 ± 0.19 | 0.8777 ± 0.0016 | 0.667 | 1.15 ± 0.044
OC(c1cc(C(F)(F)F)nc2c(C(F)(F)F)cccc12)C1CCCCN1 (centres undefined) [Mefloquine hydrochloride] | 1.17 ± 0.51 | 1.01 ± 0.019 | 0.667 | 1.017 ± 0.0068
CN(C)CCC[C@@]1(c2ccc(F)cc2)OCc2cc(C#N)ccc21 [Escitalopram oxalate] | 1.13 ± 0.38 | 0.9778 ± 0.0032 | 0.833 | 0.941 ± 0.024
COc1ccc(-c2cc(=O)c3c(O)cc(O[C@@H]4O[C@H](CO[C@@H]5O[C@@H](C)[C@H](O)[C@@H](O)[C@H]5O)[C@@H](O)[C@H](O)[C@H]4O)cc3o2)cc1O [Diosmin] | 1.06 ± 0.42 | 0.996 ± 0.011 | 0.727 | 0.974 ± 0.032
CC(C(=O)O)c1ccc(N2Cc3ccccc3C2=O)cc1 (centres undefined) [Indoprofen] | 2.27 ± 0.52 | 0.658 ± 0.069 | 0.2 | 1.3 ± 0.1
NS(=O)(=O)c1cc2c(cc1Cl)NCNS2(=O)=O [Hydrochlorothiazide] | 1.03 ± 0.25 | 0.972 ± 0.024 | 0.833 | 0.937 ± 0.013
COC(=O)CCc1ccc(OCC(O)CNC(C)C)cc1 (centres undefined) [Esmolol hydrochloride] | 0.66 ± 0.2 | 1.15 ± 0.035 | 0.75 | 0.986 ± 0.013
CCN(CC)C(=O)Nc1ccc(OCC(O)CNC(C)(C)C)c(C(C)=O)c1 (centres undefined) [Celiprolol hydrochloride] | 0.729 ± 0.21 | 1.03 ± 0.018 | 0.833 | 0.964 ± 0.046

SMILES | glomerular separation [1] | glomerular width [2] | fraction of imaged embryos annotated as normal kidney [3] | pronephric angle neck segment [4]
C#C[C@]1(O)CC[C@H]2[C@@H]3CCC4=Cc5oncc5C[C@]4(C)[C@H]3CC[C@@]21C [Danazol] | 3.7 ± 1.5 | 0.592 ± 0.0074 | 0 | 1.1 ± 0.12
C[C@@H](O)[C@H]1C(=O)N2C(C(=O)O)=C(S[C@@H]3CN[C@H](C(=O)N(C)C)C3)[C@H](C)[C@H]12 [Meropenem] | 1.03 ± 0.35 | 0.957 ± 0.021 | 0.75 | 1.0113 ± 1.4e-05
CO[C@@H]1[C@@H](O[C@@H]2O[C@H](C)[C@@H](O[C@H]3C[C@@](C)(O)[C@@H](OC(=O)CC(C)C)[C@H](C)O3)[C@H](N(C)C)[C@H]2O)[C@@H](CC=O)C[C@@H](C)[C@@H](O)/C=C/C=C/C[C@@H](C)OC(=O)C[C@H]1OC(C)=O [Josamycin] | 1.16 ± 0.39 | 1.13 ± 0.093 | 0.909 | 1.0423 ± 0.00028
COc1ccccc1OCC(O)CO (centres undefined) [Guaifenesin] | 1.21 ± 0.52 | 0.929 ± 0.12 | 0.917 | 1.07 ± 0.035
Cc1ccnc(NS(=O)(=O)c2ccc(N)cc2)n1 [Sulfamerazine] | 0.775 ± 0.22 | 1.03 ± 0.011 | 0.909 | 0.974 ± 0.085
O=C(NCCN1CCOCC1)c1ccc(Cl)cc1 [Moclobemide] | 0.89 ± 0.26 | 1.01 ± 0.088 | 0.833 | 0.969 ± 0.011
N=C(N)c1ccc(OCCCCCOc2ccc(C(=N)N)cc2)cc1 [Pentamidine isethionate] | 0.801 ± 0.21 | 0.99 ± 0.024 | 1 | 0.982 ± 0.02
CN[C@H](CC(C)C)C(=O)N[C@H]1C(=O)N[C@@H](CC(N)=O)C(=O)N[C@H]2C(=O)N[C@H]3C(=O)N[C@H](C(=O)N[C@H](C(=O)O)c4cc(O)cc(O)c4-c4cc3ccc4O)[C@H](O)c3ccc(c(Cl)c3)Oc3cc2cc(c3O[C@@H]2O[C@H](CO)[C@@H](O)[C@H](O)[C@H]2O[C@H]2C[C@](C)(N)[C@H](O)[C@H](C)O2)Oc2ccc(cc2Cl)[C@H]1O [Vancomycin hydrochloride] | 0.943 ± 0.23 | 0.978 ± 0.033 | 0.909 | 1.06 ± 0.077
Oc1c(I)cc(Cl)c2cccnc12 [Clioquinol] | 4.35 ± 1.5 | 0.626 ± 0.024 | 0 | 1.59 ± 0.077
Cc1cccc(C)c1NC(=O)C1CCCCN1C (centres undefined) [Mepivacaine hydrochloride] | 0.751 ± 0.32 | 1.06 ± 0.058 | 0.917 | 0.991 ± 0.054
Cc1cc(-c2ccccc2)nnc1NCCN1CCOCC1 [Minaprine dihydrochloride] | 1.13 ± 0.95 | 1.03 ± 0.03 | 0.75 | 0.9963 ± 0.0098
CN1Cc2c(N)cccc2C(c2ccccc2)C1 (centres undefined) [Nomifensine maleate] | 0.973 ± 0.34 | 1.04 ± 0.051 | 1 | 1.01 ± 0.065
CO[C@H]1/C=C/O[C@@]2(C)Oc3c(C)c(O)c4c(O)c(c5c(nc6cc(C)ccn65)c4c3C2=O)NC(=O)/C(C)=C\C=C\[C@H](C)[C@H](O)[C@@H](C)[C@@H](O)[C@@H](C)[C@H](OC(C)=O)[C@@H]1C [Rifaximin] | 0.666 ± 0.16 | 1.06 ± 0.019 | 0.833 | 0.984 ± 0.022
CCN(CCCc1ccccc1)CCCc1ccccc1 [Alverine citrate salt] | 0.843 ± 0.21 | 1.02 ± 0.044 | 0.75 | 0.942 ± 0.035
CC(C)NC[C@@H](O)COc1ccc(CC(N)=O)cc1 [(R)-(+)-Atenolol] | 0.655 ± 0.16 | 0.977 ± 0.036 | 0.917 | 0.977 ± 0.029
CCOc1ccc2c(c1)C(C)=CC(C)(C)N2 [Ethoxyquin] | 0.864 ± 0.31 | 1.04 ± 0.039 | 0.75 | 0.975 ± 0.044
O=C1C(CC[S+]([O-])c2ccccc2)C(=O)N(c2ccccc2)N1c1ccccc1 (centres undefined) [Sulfinpyrazone] | 1.21 ± 0.35 | 1.02 ± 0.03 | 0.833 | 1 ± 0.012
Fc1ccc(C(c2ccc(F)cc2)N2CCN(C/C=C/c3ccccc3)CC2)cc1 [Flunarizine dihydrochloride] | 1.22 ± 0.69 | 0.932 ± 0.0099 | 0.364 | 0.937 ± 0.017
Cn1c(=O)c2c(ncn2CC(O)CO)n(C)c1=O (centres undefined) [Diprophylline] | 0.977 ± 0.2 | 0.966 ± 0.01 | 0.667 | 1.05 ± 0.051
C#C[C@]1(O)CC[C@H]2[C@@H]3CCc4cc(O)ccc4[C@H]3CC[C@@]21C [Ethinylestradiol] | 1.64 ± 0.76 | 0.823 ± 0.015 | 0.667 | 1.3 ± 0.015
CCn1cc(C(=O)O)c(=O)c2cnc(N3CCNCC3)nc21 [Pipemidic acid] | 0.919 ± 0.32 | 1.05 ± 0.013 | 0.75 | 0.9737 ± 0.0064
CN(C)CCCSC(=N)N [Dimaprit dihydrochloride] | 0.745 ± 0.36 | 1.05 ± 0.052 | 0.75 | 1 ± 0.022
COc1ccc(CC2c3cc(OC)c(OC)cc3CC[N+]2(C)CCC(=O)OCCCCCOC(=O)CC[N+]2(C)CCc3cc(OC)c(OC)cc3C2Cc2ccc(OC)c(OC)c2)cc1OC (centres undefined) [Atracurium besylate] | 1.2 ± 0.6 | 0.944 ± 0.012 | 0.917 | 0.954 ± 0.016
O=c1[nH]cnc2c1ncn2[C@H]1CC[C@@H](CO)O1 [Didanosine] | 1.24 ± 0.56 | 1.06 ± 0.052 | 0.7 | 0.972 ± 0.041
NS(=O)(=O)c1cc(C(=O)O)cc(N2CCCC2)c1Oc1ccccc1 [Piretanide] | 1.08 ± 0.68 | 1.02 ± 0.048 | 0.917 | 1.03 ± 0.038

Source: the supplement of paper PMC7366291
